# Laboratory results as given in the supplement of paper PMC4466140.
# Experiments:
# Assay in all cases: SPOT peptide array binding signal intensity (averaged, normalized) (arbitrary units (background-subtracted, floor 0; scale differs between SH3 domains)); higher = stronger binding of the SH3 domain to the peptide
# AgAbp1 = target: AgAbp1
# Method: (§1)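 GST-tagged SH3 domains from S. cerevisiae (Sc), A. gossypii (Ag), C. albicans (Ca) and S. pombe (Sp) were incubated at 10 ug/ml overnight at 4 C on cellulose SPOT membranes carrying 292 synthetic 15-mer peptides mined from the S. cerevisiae proteome (cysteines replaced by serines). Binding was detected with anti-GST antibody, HRP secondary and chemiluminescence, quantified with Genespotter, and reported as normalized spot intensities averaged over biological replicates.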
# AgBbc1 = target: AgBbc1
# Method: as §1
# AgBem1-D1 = target: AgBem1-D1
# Method: as §1
# AgBzz1-D1 = target: AgBzz1-D1
# Method: as §1
# AgBzz1-D2 = target: AgBzz1-D2
# Method: as §1
# AgCyk3 = target: AgCyk3
# Method: as §1
# AgFus1 = target: AgFus1
# Method: as §1
# AgHof1 = target: AgHof1
# Method: as §1
# AgHse1 = target: AgHse1
# Method: as §1
# AgLsb1 = target: AgLsb1
# Method: as §1
# AgLsb4 = target: AgLsb4
# Method: as §1
# AgMyo5 = target: AgMyo5
# Method: as §1
# AgNbp2 = target: AgNbp2
# Method: as §1
# AgRvs167 = target: AgRvs167
# Method: as §1
# AgSho1 = target: AgSho1
# Method: as §1
# AgSla1-D1-D2 = target: AgSla1-D1-D2
# Method: as §1
# AgSla1-D3 = target: AgSla1-D3
# Method: as §1
# CaAbp1-D1 = target: CaAbp1-D1
# Method: as §1
# CaAbp1-D2 = target: CaAbp1-D2
# Method: as §1
# CaBbc1 = target: CaBbc1
# Method: as §1
# CaBem1-D1 = target: CaBem1-D1
# Method: as §1
# CaBzz1-D1 = target: CaBzz1-D1
# Method: as §1
# CaBzz1-D2 = target: CaBzz1-D2
# Method: as §1
# CaCyk3 = target: CaCyk3
# Method: as §1
# CaFus1 = target: CaFus1
# Method: as §1
# CaHof1 = target: CaHof1
# Method: as §1
# CaHse1 = target: CaHse1
# Method: as §1
# CaLsb1 = target: CaLsb1
# Method: as §1
# CaLsb4 = target: CaLsb4
# Method: as §1
# CaMyo5 = target: CaMyo5
# Method: as §1
# CaNbp2 = target: CaNbp2
# Method: as §1
# CaRvs167 = target: CaRvs167
# Method: as §1
# CaRvs167-3 = target: CaRvs167-3
# Method: as §1
# CaSho1 = target: CaSho1
# Method: as §1
# CaSla1-D1-D2 = target: CaSla1-D1-D2
# Method: as §1
# CaSla1-D3 = target: CaSla1-D3
# Method: as §1
# ScAbp1 = target: ScAbp1
# Method: as §1
# ScBbc1 = target: ScBbc1
# Method: as §1
# ScBem1-D1 = target: ScBem1-D1
# Method: as §1
# ScBzz1-D1 = target: ScBzz1-D1
# Method: as §1
# ScBzz1-D2 = target: ScBzz1-D2
# Method: as §1
# ScCyk3 = target: ScCyk3
# Method: as §1
# ScFus1 = target: ScFus1
# Method: as §1
# ScHof1 = target: ScHof1
# Method: as §1
# ScHse1 = target: ScHse1
# Method: as §1
# ScLsb1 = target: ScLsb1
# Method: as §1
# ScLsb2 = target: ScLsb2
# Method: as §1
# ScLsb3 = target: ScLsb3
# Method: as §1
# ScLsb4 = target: ScLsb4
# Method: as §1
# ScMyo3 = target: ScMyo3
# Method: as §1
# ScMyo5 = target: ScMyo5
# Method: as §1
# ScNbp2 = target: ScNbp2
# Method: as §1
# ScPex13 = target: ScPex13
# Method: as §1
# ScRvs167 = target: ScRvs167
# Method: as §1
# ScSho1 = target: ScSho1
# Method: as §1
# ScSla1-D1-D2 = target: ScSla1-D1-D2
# Method: as §1
# ScSla1-D3 = target: ScSla1-D3
# Method: as §1
# SpAbp1-D1 = target: SpAbp1-D1
# Method: as §1
# SpBbc1 = target: SpBbc1
# Method: as §1
# SpBzz1-D1 = target: SpBzz1-D1
# Method: as §1
# SpBzz1-D2 = target: SpBzz1-D2
# Method: as §1
# SpCyk3 = target: SpCyk3
# Method: as §1
# SpHof1 = target: SpHof1
# Method: as §1
# SpHof1-2 = target: SpHof1-2
# Method: as §1
# SpHof1-3 = target: SpHof1-3
# Method: as §1
# SpHse1 = target: SpHse1
# Method: as §1
# SpLsb1 = target: SpLsb1
# Method: as §1
# SpLsb4 = target: SpLsb4
# Method: as §1
# SpMyo1 = target: SpMyo1
# Method: as §1
# SpNbp2 = target: SpNbp2
# Method: as §1
# SpPex13 = target: SpPex13
# Method: as §1
# SpRvs167 = target: SpRvs167
# Method: as §1
# SpSla1-D1-D2 = target: SpSla1-D1-D2
# Method: as §1
# SpSla1-D3 = target: SpSla1-D3
# Method: as §1
binder,measurement,setting,value
ISNFVPPNLPMRRFK,SPOT peptide array binding signal intensity,AgAbp1,31.5
same,SPOT peptide array binding signal intensity,AgBbc1,182
same,SPOT peptide array binding signal intensity,AgBem1-D1,124
same,SPOT peptide array binding signal intensity,AgBzz1-D1,90
same,SPOT peptide array binding signal intensity,AgBzz1-D2,70.5
same,SPOT peptide array binding signal intensity,AgCyk3,1
same,SPOT peptide array binding signal intensity,AgFus1,23
same,SPOT peptide array binding signal intensity,AgHof1,186
same,SPOT peptide array binding signal intensity,AgHse1,49
same,SPOT peptide array binding signal intensity,AgLsb1,136
same,SPOT peptide array binding signal intensity,AgLsb4,3890
same,SPOT peptide array binding signal intensity,AgMyo5,≤ 0
same,SPOT peptide array binding signal intensity,AgNbp2,64
same,SPOT peptide array binding signal intensity,AgRvs167,256
same,SPOT peptide array binding signal intensity,AgSho1,20.5
same,SPOT peptide array binding signal intensity,AgSla1-D1-D2,2.5
same,SPOT peptide array binding signal intensity,AgSla1-D3,3
same,SPOT peptide array binding signal intensity,CaAbp1-D1,40
same,SPOT peptide array binding signal intensity,CaAbp1-D2,9
same,SPOT peptide array binding signal intensity,CaBbc1,902
same,SPOT peptide array binding signal intensity,CaBem1-D1,21
same,SPOT peptide array binding signal intensity,CaBzz1-D1,370
same,SPOT peptide array binding signal intensity,CaBzz1-D2,297
same,SPOT peptide array binding signal intensity,CaCyk3,47
same,SPOT peptide array binding signal intensity,CaFus1,152
same,SPOT peptide array binding signal intensity,CaHof1,5
same,SPOT peptide array binding signal intensity,CaHse1,72
same,SPOT peptide array binding signal intensity,CaLsb1,10.2
same,SPOT peptide array binding signal intensity,CaLsb4,5880
same,SPOT peptide array binding signal intensity,CaMyo5,28.5
same,SPOT peptide array binding signal intensity,CaNbp2,103
same,SPOT peptide array binding signal intensity,CaRvs167,571
same,SPOT peptide array binding signal intensity,CaRvs167-3,6.25
same,SPOT peptide array binding signal intensity,CaSho1,49.5
same,SPOT peptide array binding signal intensity,CaSla1-D1-D2,1000
same,SPOT peptide array binding signal intensity,CaSla1-D3,250
same,SPOT peptide array binding signal intensity,ScAbp1,44
same,SPOT peptide array binding signal intensity,ScBbc1,130
same,SPOT peptide array binding signal intensity,ScBem1-D1,13
same,SPOT peptide array binding signal intensity,ScBzz1-D1,29.5
same,SPOT peptide array binding signal intensity,ScBzz1-D2,63
same,SPOT peptide array binding signal intensity,ScCyk3,5.5
same,SPOT peptide array binding signal intensity,ScFus1,17
same,SPOT peptide array binding signal intensity,ScHof1,8.75
same,SPOT peptide array binding signal intensity,ScHse1,122
same,SPOT peptide array binding signal intensity,ScLsb1,393
same,SPOT peptide array binding signal intensity,ScLsb2,372
same,SPOT peptide array binding signal intensity,ScLsb3,7910
same,SPOT peptide array binding signal intensity,ScLsb4,2470
same,SPOT peptide array binding signal intensity,ScMyo3,17.2
same,SPOT peptide array binding signal intensity,ScMyo5,1.5
same,SPOT peptide array binding signal intensity,ScNbp2,198
same,SPOT peptide array binding signal intensity,ScPex13,1760
same,SPOT peptide array binding signal intensity,ScRvs167,1610
same,SPOT peptide array binding signal intensity,ScSho1,85.5
same,SPOT peptide array binding signal intensity,ScSla1-D1-D2,367
same,SPOT peptide array binding signal intensity,ScSla1-D3,184
same,SPOT peptide array binding signal intensity,SpAbp1-D1,26
same,SPOT peptide array binding signal intensity,SpBbc1,36.5
same,SPOT peptide array binding signal intensity,SpBzz1-D1,748
same,SPOT peptide array binding signal intensity,SpBzz1-D2,3
same,SPOT peptide array binding signal intensity,SpCyk3,8
same,SPOT peptide array binding signal intensity,SpHof1,51.8
same,SPOT peptide array binding signal intensity,SpHof1-2,41
same,SPOT peptide array binding signal intensity,SpHof1-3,22
same,SPOT peptide array binding signal intensity,SpHse1,86
same,SPOT peptide array binding signal intensity,SpLsb1,236
same,SPOT peptide array binding signal intensity,SpLsb4,6240
same,SPOT peptide array binding signal intensity,SpMyo1,31.2
same,SPOT peptide array binding signal intensity,SpNbp2,13
same,SPOT peptide array binding signal intensity,SpPex13,57.5
same,SPOT peptide array binding signal intensity,SpRvs167,1440
same,SPOT peptide array binding signal intensity,SpSla1-D1-D2,69
same,SPOT peptide array binding signal intensity,SpSla1-D3,32
